Measured values reported in PubChem BioAssay AID2177 (The Scripps Research Institute Molecular Screening Center, 2009).
In all, about 320,000 compounds went through this assay and about 1,200 (0.38%) were called active. What follows is part of a selection rich in actives, with near analogues and random picks from the rest. A number with no mark means an inactive call.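 Rule for the calls: active = inhibition above the screen-wide mean plus 3 SD, limit set per campaign (cut at about 26% in these data); inactive = the rest.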

What follows are molecules tested against Acyl-protein thioesterase 2 (Homo sapiens) (UniProt O95372) (assay: inhibition of human lysophospholipase 2 – biochemical, fluorescence polarization, FP-Rh probe ABPP, counter-screen for PME1 inhibitor project, primary screen (AID 2177;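 note: 0% = LYPLA2 with DMSO and 100% = wells lacking LYPLA2 enzyme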)). Conditions: recombinant LYPLA2, FP-Rh probe fluorescence polarization; at 5.9 µM; stronger effect = higher value.
Acyl-protein thioesterase 2 (Homo sapiens), sequence (O95372 whole entry, looked up): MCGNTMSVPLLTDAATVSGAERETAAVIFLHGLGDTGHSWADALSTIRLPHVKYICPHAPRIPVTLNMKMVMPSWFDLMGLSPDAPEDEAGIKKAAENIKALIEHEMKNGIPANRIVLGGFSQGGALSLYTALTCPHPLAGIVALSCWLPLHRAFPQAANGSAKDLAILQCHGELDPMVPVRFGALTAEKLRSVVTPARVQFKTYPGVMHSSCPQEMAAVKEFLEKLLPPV

Row | Compound | inhibition
1 | CC(=O)c1ccc(N2CCN(S(=O)(=O)c3ccc4c(c3)CC(=O)N4C)CC2)cc1 | 4.78%
2 | COC(=O)c1cc(NC(=O)c2cccnc2)ccc1N1CCOCC1 | 2.91%
3 | CCOC(=O)c1cc(NC(=O)SCC(=O)O)c(C)nc1C | 4.19%
4 | COc1c(C)c2c(c(O)c1C/C=C(\C)CCC(=O)O)C(=O)OC2 | 1.01%
5 | COCCOC(=O)C1=C(C)NC(=O)NC1c1ccc(Cl)cc1 (stereo unspecified) | 3.24%
6 | Cc1ccc(C(c2sc3nc(C)nn3c2O)N2CCN(c3ccccc3)CC2)cc1 (stereo unspecified) | 1.64%
7 | COC(=O)c1ccccc1NC(=O)CN(Cc1ccccc1)S(C)(=O)=O | -8.82%
8 | Cc1ccc(S(=O)(=O)N(C)CC(=O)OCC(=O)N2CC(=O)Nc3ccccc32)cc1 | 2.05%
9 | Cc1cc(C)c(C#N)c(SCc2ccccc2C(=O)O)n1 | 1.89%
10 | O=C(NC(Cc1ccccc1)C(=O)O)/C(=C\c1ccccc1)NC(=O)c1ccco1 (stereo unspecified) | 1.3%
11 | COc1ccc(N2CCN(C(=O)c3ccc4c(Cl)c5c(nc4c3)CCCC5)CC2)cc1 | 7.7%
12 | Cc1ccc(/C=C/C(=O)OCC(=O)Nc2cccnc2Cl)cc1 | 7.22%
13 | CCN(CC)C(=O)CC1(c2ccccc2OC)CCOC(C(C)C)C1 (stereo unspecified) | 27.5% (active)
14 | O=C(CN1CCN(C(=O)c2ccco2)CC1)Nc1ccc2c(c1)OCO2 | -2.14%
15 | CC1=C(C(=O)OCC2CCCCC2)C(c2ccc(F)cc2)NC(=O)N1 (stereo unspecified) | 0.63%
16 | COc1ccc(N2CCN(C(=O)COc3ccc4c(C)cc(=O)oc4c3)CC2)cc1 | 11.7%
17 | COc1ccc(CCNc2nc(-c3cccc(NC(C)=O)c3)cs2)cc1OC | 31.9% (active)
18 | O=C(Nc1cccc2ccccc12)N1CCN(Cc2ccc3c(c2)OCO3)CC1 | 1.22%
19 | CC/C(Cc1ccccc1)=N/NC(=O)CCn1nnc2ccccc21 | 9.11%
20 | CCOc1ccccc1N1CCN(C(=O)c2ccc3[nH]c(C)c(C)c3c2)CC1 | -3.51%
21 | Cc1nc([N+](=O)[O-])cn1CC(=O)Nc1ccc2c(c1)OCO2 | 27.6% (active)
22 | Cc1cc(OCCCN2CCN(Cc3ccccc3)CC2)ccc1[N+](=O)[O-] | 34.3% (active)
23 | CCOc1[nH]n(-c2ccc(Cl)cc2)c(=O)c1C=Nc1ccc(O)cc1 | 3.53%

Row | Compound | inhibition
24 | CC(C(=O)Nc1ccc(O)c(C(=O)O)c1)N1C(=O)/C(=C/c2cccs2)SC1=S (stereo unspecified) | 2.96%
25 | Cc1ccc(Cl)cc1NC(=O)C1CCCN(c2cnccn2)C1 (stereo unspecified) | -0.03%
26 | Nc1nc(SCC(=O)Nc2ccc(Cl)cc2C(F)(F)F)n[nH]1 | 9.87%
27 | Cc1nn(CC(=O)Nc2ccc3c(c2)OCO3)c(C)c1[N+](=O)[O-] | 3.02%
28 | Cc1ccc(NC(=O)C(c2ccccc2)N2CCN(C(=O)c3ccco3)CC2)cc1 (stereo unspecified) | 0.07%
29 | O=C(COc1ccc(Cl)cc1)N1CCN(c2cccc(C(F)(F)F)c2)CC1 | 69.5% (active)
30 | O=C(COC(=O)c1ccccc1)Nc1ccccc1Sc1ccccc1 | -10.2%
31 | Cc1ccccc1Cn1c2ccccc2c2cnn(CC(=O)NCc3ccco3)c(=O)c21 | -21%
32 | O=C(Nc1ccccc1N1CCOCC1)c1ccncc1 | -4.72%
33 | O=C1OCC2=C1C(c1ccccc1)CC(=O)N2c1cccc(F)c1 (stereo unspecified) | 0.97%
34 | O=C(c1cccs1)C1C(c2ccc(Br)cc2)NC(=S)NC1(O)C(F)(F)F (stereo unspecified) | -1.56%
35 | O=C(NCCSCc1ccccc1)c1ccc(Cl)c(S(=O)(=O)N2CCOCC2)c1 | 1.96%
36 | COc1ccc(C(C#N)Nc2ccc(C)cc2)cc1 (stereo unspecified) | 29.2% (active)
37 | COc1ccc(C(CC(=O)Nc2ccc(C)cc2)NC(=O)C(F)(F)F)cc1 (stereo unspecified) | -1.1%
38 | CCc1ccc(C2C(C#N)=C(N)Oc3n[nH]c(CC(=O)OC)c32)cc1 (stereo unspecified) | 5.23%
39 | O=C(c1cc(-c2ccc(F)cc2)on1)N1CCN(c2ccc(F)cc2)CC1 | 8.86%
40 | Cc1cc(C)n(CC(=O)Nc2ccc([N+](=O)[O-])cc2)n1 | -3.9%
41 | CCN(CC)c1ccc(C(=O)NNC(=O)CCc2nc3ccccc3c(=O)[nH]2)cc1 | 26.9% (active)
42 | CCCc1c(C(=O)Nc2ccc(F)cc2)cnn1-c1ccccc1 | -3.93%
43 | COc1ccc(N2CCN(C(=O)c3ccc(N4CCCCS4(=O)=O)cc3)CC2)cc1 | 63% (active)
44 | Cc1cccc(C(=O)NC(=S)N2CCN(c3ccc([N+](=O)[O-])cc3)CC2)c1 | 0.8%
45 | CCOCCCN(C)C1CCN(C(=O)c2oc3ccccc3c2NC(=O)COc2cccc(C)c2)CC1 | -6.18%
46 | O=C(Cc1ccc(Br)cc1)NCCN1CCOCC1 | 4.15%

Row | Compound | inhibition
47 | O=C(CCCN1C(=O)CSc2ncccc21)N1CCN(c2cccc(C(F)(F)F)c2)CC1 | 63.4% (active)
48 | COc1cccc(-c2nc(CS(=O)CC(=O)NCc3ccc(F)cc3)c(C)o2)c1 (stereo unspecified) | 10.6%
49 | Cc1ccccc1NC(=O)Cc1nc(COC(=O)c2cccnc2Cl)cs1 | 2.11%
50 | CCOC(=O)c1cc(=O)c2ccc(OCc3ccccc3)cc2o1 | -1.62%
51 | COc1ccc(N2CC(C(=O)NCCN3C(=O)S/C(=C\c4cccnc4)C3=O)CC2=O)c(OC)c1 (stereo unspecified) | 57.6% (active)
52 | CCC(NC(=O)C1CCCC1)c1ccc(C)cc1 (stereo unspecified) | 0.26%
53 | COc1ccccc1C(=O)NC(CCSC)C(=O)N1CCN(C/C=C/c2ccccc2)CC1 (stereo unspecified) | 37.6% (active)
54 | CCOc1ccccc1N1CCN(C(=O)COc2ccc3c(C)cc(=O)oc3c2)CC1 | -4.36%
55 | COc1ccc(/C=N/NC(=O)c2ccc(Cl)cc2)cc1COC(C)=O | -4.59%
56 | Cc1c(CC(=O)NCC(=O)NCC(=O)O)c(=O)oc2cc3oc4c(c3cc12)CCCC4 | 4.77%
57 | CCOC(=O)CSc1nc2ccc(C)cc2n2cnnc12 | -0.15%
58 | Oc1c(C(c2cccs2)N2CCN(c3ccc(F)cc3)CC2)sc2ncnn12 (stereo unspecified) | -5.69%
59 | O=C(CCCC(=O)N1CCN(c2cccc(Cl)c2)CC1)c1ccccc1 | 24.1%
60 | COC(=O)c1ccc(CN2CCCC(C(=O)Nc3cccc(-n4cnnn4)c3)C2)cc1 (stereo unspecified) | 2.89%
61 | COc1ccc(NC(=O)CN2C(=O)COc3ccc(S(=O)(=O)N4CCOCC4)cc32)cc1 | 7%
62 | CCNC(=S)N1CCN(C(=O)c2ccco2)CC1 | 2.65%
63 | CC(=O)Nc1ccc(NC(=O)CN2C(=O)COc3ccc(S(=O)(=O)N4CCCCC4)cc32)cc1 | -8.84%
64 | COc1ccccc1C(=O)NC(CCSC)C(=O)NNC(=O)c1ccccc1C (stereo unspecified) | -3.19%
65 | O=C(Cc1ccc(-n2c(=O)[nH]c3ccccc3c2=O)cc1)N1CCN(c2cccc(Cl)c2)CC1 | 50.8% (active)
66 | CC(=O)Nc1ccc(N2C(=O)CCC2=O)cc1C | 2%
67 | CC(=O)N1c2ccc(S(=O)(=O)N3CCC(C(=O)N4CCN(c5ccccc5)CC4)CC3)cc2CC1C (stereo unspecified) | 58% (active)
68 | CCC(=O)c1ccc(OCC(O)CN2CC(C)OC(C)C2)cc1 (stereo unspecified) | 2.23%
69 | O=c1[nH]n(-c2ccc([N+](=O)[O-])cc2)c(=O)c2ccccc12 | 33.6% (active)

Row | Compound | inhibition
70 | O=C(COc1ccc(Cl)cc1)N1CCN(S(=O)(=O)c2ccc(Cl)cc2)CC1 | -0.85%
71 | COC(=O)c1cccc(-n2[nH]nnc2=S)c1 | -1.32%
72 | O=C(C(c1ccccc1)c1ccccc1)N1CCN(CC(O)COc2ccccc2)CC1 (stereo unspecified) | 1.24%
73 | CC(C)C1Nc2c(C(=O)O)cccc2C(Nc2ccccc2C(=O)O)C1(C)C (stereo unspecified) | 1.52%
74 | COc1ccccc1OCC(=O)O/N=C(\N)c1ccccn1 | -1.78%
75 | O=C(c1ccc2c(c1)OCO2)N1CCOCC1 | 2.23%
76 | Cc1cc(C)c(C#N)c(SCc2[nH]nc3c2C(c2ccccc2)C(C#N)=C(N)O3)n1 (stereo unspecified) | 55.3% (active)
77 | N#CCSc1nn(-c2ccc(F)cc2)c(=S)s1 | -7.24%
78 | CN(CC(=O)NCCc1ccccc1)S(=O)(=O)c1cnc[nH]1 | -2.19%
79 | O=C1C2C3C=CC(C3)C2C(=O)N1c1ccc(-c2nc3ccccc3c(=O)o2)cc1 (stereo unspecified) | 1.58%
80 | c1ccc(CSc2ncnc3c2sc2nc(N4CCOCC4)c4c(c23)CCCC4)cc1 | 1.88%
81 | CC(NCc1cccs1)C(=O)Nc1cc(Cl)cc(Cl)c1 (stereo unspecified) | -2.93%
82 | O=C(COc1ccc(S(=O)(=O)Nc2cccc(C(F)(F)F)c2)cc1)N1CCOCC1 | 2.78%
83 | Cc1ccc(N2CCN(c3ccc(C)cc3)C2c2ccccn2)cc1 | 3.84%
84 | Cc1ncc([N+](=O)[O-])n1CCOC(=O)c1ccc(Br)cc1 | 4.52%
85 | COc1cccc(C(=O)Nc2nnc(S(=O)(=O)N3CCOCC3)s2)c1 | -0.08%
86 | Cc1ccc(C(c2sc3nc(C)nn3c2O)N2CCN(c3ccc(F)cc3)CC2)cc1 (stereo unspecified) | 36.7% (active)
87 | COc1ccc(OC)c(NC(=O)c2cccc(S(=O)(=O)N3CCN(C(C)=O)CC3)c2)c1 | -0.81%
88 | Cc1c(C)c2ccc(OCC(=O)N3CCN(c4cccc(Cl)c4)CC3)cc2oc1=O | 49.8% (active)
89 | Cc1ccsc1/C=C1\SC(N2CCOCC2)=NC1=O | 1.19%
90 | Cc1ccccc1C(=O)N1CCN(c2ccc(NC(=O)c3cccs3)cc2)CC1 | 2.59%
91 | Cc1onc(C(=O)Nc2ccc3c(c2)OCO3)c1[N+](=O)[O-] | 7.4%
